Among the data in PubChem BioAssay (NCI) are growth inhibition values, retold here.

Compounds without any hit were thinned out: in the full panel of roughly 79,000, 15% have a hit. The source made the active and inactive calls. No stated cut-off is given here; in the data, active means growth inhibition above about 70%; inactive means the rest.

The nature of the first assay: NCI Yeast Anticancer Drug Screen. Data for the bub3 strain (AID 167). Conditions: S. cerevisiae bub3 mutant strain, at 100.0 µM, hits give high values. In a few lines: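 Readout: yeast growth inhibition, expressed relative to vehicle-only wells. The test organism is a mutant strain from a panel with lesions in DNA repair or checkpoint genes.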
On to `C/C(=N\NC(=S)SCc1ccccc1)c1ccccn1`, for which the growth inhibition was 91% (active).

For the compound `CC[C@@]1(O)C(=O)OCc2c1cc1n(c2=O)Cc2cc3c(N)cccc3nc2-1`, the growth inhibition is -30% (inactive).

As for `CN(C)c1ccc(Sc2ccc3nc(N)nc(N)c3c2)cc1`, the growth inhibition is -9% (inactive).

For `CC(=O)OCCOCNC(=S)N/N=C(\C)c1cnccn1`, the growth inhibition was 84% (active).

As for `COc1ccc(C2c3cc4c(cc3OC(C)(O)C2C)OCO4)c(OC)c1` (configuration not stated), the growth inhibition is 95% (active).

Turning to `COc1cc(C2SCC(=O)N2c2ccc(-c3ccc(-n4c(-c5ccccc5)nc5ccccc5c4=O)cc3)cc2)cc(OC)c1OC` (configuration not stated), the growth inhibition was 41% (inactive).

On to `COc1ccc(Br)c(C(=O)Sc2nnnn2-c2cccc(Cl)c2)c1`, for which the growth inhibition is 93% (active).

Regarding `O=C(NNc1ccnc2cc(Cl)ccc12)/C(=C\c1ccccc1Cl)NC(=O)c1ccccc1`, the growth inhibition is 76% (active).

Take `CSC(=S)Nc1cccc(C)n1`: the growth inhibition was 74% (active).

Turning to `O=C(/C=C\c1ccc(Cl)cc1Cl)c1cccs1`, the growth inhibition was 48% (inactive).

`COc1ccc(-c2cn(-c3ccc(I)cc3)c3ncnc(N)c23)cc1`: the growth inhibition was 0% (inactive).

On to `CN(C)c1ccc(C(C#N)=C(C#N)C#N)cc1`, for which the growth inhibition is 31% (inactive).

As to `COc1cc(/C=C2\CCc3ccccc3C2=O)cc(OC)c1OC`, the growth inhibition was 85% (active).

`CC(C)/C(Cl)=N\OC(=O)Nc1cccc(Cl)c1`: the growth inhibition was 10% (inactive).

Regarding `NNC(=O)CCc1ccc2ccc3ccccc3c2c1`, the growth inhibition was 58% (inactive).

For `COc1ccc(/C(C)=N/OC(=O)c2c(-c3ccccc3Cl)noc2C)cc1CN1CCOCC1`, the growth inhibition was 50% (inactive).

For the compound `C=CC(C)(O)CCC1C(=C)C(O)CC2C(C)(C)CCCC12C` (configuration not stated), the growth inhibition was 69% (inactive).

On to `S=C(Nc1ccc(Cl)c(Cl)c1)SCc1ccc2c(c1)OCO2`, for which the growth inhibition is 96% (active).

As to `S=C(Nc1ccc(Cl)cc1)SC1CCCCC1`, the growth inhibition was 98% (active).

Consider `Nc1nc(-c2cccnc2)cc(-c2cc(-c3cccnc3)nc(N)n2)n1`, for which the growth inhibition is -10% (inactive).

Regarding `COC1=CC(=O)C2C(C1=O)C(c1ccc(Cl)cc1)[C@@H]2C` (some centres not stated), the growth inhibition is 99% (active).

For `c1ccc(-c2nc3cccnc3s2)cc1`, the growth inhibition was 14% (inactive).

As for `O=[N+]([O-])c1cc(CCl)ccc1CCl`, the growth inhibition is 97% (active).

With `COc1ccc(/C=C2\SC(=S)N(/C=C/c3nc4ccccc4[nH]c3=O)C2=O)cc1OC`, the growth inhibition is 85% (active).

As to `CCCN(CCC)CC(O)c1cc(-c2ccc(Cl)cc2)nc2c(C)c(Cl)ccc12` (configuration not stated), the growth inhibition was 94% (active).

`O=C(Nc1ccccc1)OCCc1ccc(Cl)c(Cl)c1`: the growth inhibition is 52% (inactive).

For the compound `CC(O)C(O)C(O)C(/C=N\Nc1ccccc1)=N/Nc1ccccc1` (configuration not stated), the growth inhibition is 30% (inactive).

As to `C#CCCCc1ccccc1`, the growth inhibition was 97% (active).

As for `CC(=O)Cc1ccc[cH-]1.[Fe+2].c1cc[cH-]c1`, the growth inhibition was 21% (inactive).

As for `Cc1cc(I)ccc1N`, the growth inhibition is 94% (active).

For `CC(C)(CN1CCCCC1)C(=O)CC(SCCS(=O)(=O)O)c1ccc(Br)cc1` (configuration not stated), the growth inhibition is 61% (inactive).

In the case of `C[Si](C)(C)CNC(=O)OCc1ccccc1`, the growth inhibition is 94% (active).

Regarding `CC(C(=O)N1C(=O)N(C(=O)[C@H](C)C(O)c2ccccc2)[C@H](c2ccccc2)[C@H]1c1ccccc1)[C@@H](O)c1ccccc1` (some centres not stated), the growth inhibition is 48% (inactive).

Turning to `Oc1cccc2c(Cl)ccnc12`, the growth inhibition was 97% (active).

As to `O=C1C=CC(=C(c2ccccc2)c2ccccc2)c2ccccc21`, the growth inhibition was 21% (inactive).

Regarding `S=C(S)NN1CCOCC1`, the growth inhibition was 8% (inactive).

A short description of the next assay: NCI Yeast Anticancer Drug Screen. Data for the wt2 strain (AID 169).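 Further: 0% = growth of vehicle-treated yeast cultures.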 Conditions: S. cerevisiae wt2 strain growth inhibition; at 1.2 µM; hits give high values. In a few lines:
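The panel's yeast strains carry defined changes in DNA repair or cell cycle genes. Each strain is grown with compound, and growth loss is scored relative to vehicle.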
`C/C(=N\NC(=S)SCc1ccccc1)c1ccccn1`: the growth inhibition was -36% (inactive).

In the case of `CC[C@@]1(O)C(=O)OCc2c1cc1n(c2=O)Cc2cc3c(N)cccc3nc2-1`, the growth inhibition was -16% (inactive).

In the case of `CC(=O)OCCOCNC(=S)N/N=C(\C)c1cnccn1`, the growth inhibition is -23% (inactive).

In the case of `COc1ccc(C2c3cc4c(cc3OC(C)(O)C2C)OCO4)c(OC)c1` (configuration not stated), the growth inhibition is -2% (inactive).

On to `COc1ccc(Br)c(C(=O)Sc2nnnn2-c2cccc(Cl)c2)c1`, for which the growth inhibition is -11% (inactive).

In the case of `O=C(NNc1ccnc2cc(Cl)ccc12)/C(=C\c1ccccc1Cl)NC(=O)c1ccccc1`, the growth inhibition is 4% (inactive).

Regarding `CSC(=S)Nc1cccc(C)n1`, the growth inhibition was -29% (inactive).

Consider `O=C(/C=C\c1ccc(Cl)cc1Cl)c1cccs1`, for which the growth inhibition was -5% (inactive).

On to `COc1ccc(-c2cn(-c3ccc(I)cc3)c3ncnc(N)c23)cc1`, for which the growth inhibition is -4% (inactive).

As for `CN(C)c1ccc(C(C#N)=C(C#N)C#N)cc1`, the growth inhibition is -2% (inactive).

In the case of `COc1cc(/C=C2\CCc3ccccc3C2=O)cc(OC)c1OC`, the growth inhibition is 2% (inactive).

With `CC(C)/C(Cl)=N\OC(=O)Nc1cccc(Cl)c1`, the growth inhibition was -2% (inactive).

As for `CC1(C)[C@@H]2CC[C@]1(C)[C@H](OC(=O)CSC#N)C2`, the growth inhibition is 1% (inactive).

On to `NNC(=O)CCc1ccc2ccc3ccccc3c2c1`, for which the growth inhibition is -1% (inactive).

Consider `C=CC(C)(O)CCC1C(=C)C(O)CC2C(C)(C)CCCC12C` (configuration not stated), for which the growth inhibition is -2% (inactive).

In the case of `S=C(Nc1ccc(Cl)c(Cl)c1)SCc1ccc2c(c1)OCO2`, the growth inhibition was 14% (inactive).

For the compound `COc1cc(C2C3=C(COC3=O)Oc3cc4c(cc32)OCO4)ccc1O` (configuration not stated), the growth inhibition was -2% (inactive).

Take `S=C(Nc1ccc(Cl)cc1)SC1CCCCC1`: the growth inhibition was -35% (inactive).

For the compound `Nc1nc(-c2cccnc2)cc(-c2cc(-c3cccnc3)nc(N)n2)n1`, the growth inhibition was -1% (inactive).

Turning to `COC1=CC(=O)C2C(C1=O)C(c1ccc(Cl)cc1)[C@@H]2C` (some centres not stated), the growth inhibition is 6% (inactive).

As for `O=[N+]([O-])c1cc(CCl)ccc1CCl`, the growth inhibition was 3% (inactive).

`COc1ccc(/C=C2\SC(=S)N(/C=C/c3nc4ccccc4[nH]c3=O)C2=O)cc1OC`: the growth inhibition is 1% (inactive).

Consider `CCCN(CCC)CC(O)c1cc(-c2ccc(Cl)cc2)nc2c(C)c(Cl)ccc12` (configuration not stated), for which the growth inhibition was -3% (inactive).

With `O=C(Nc1ccccc1)OCCc1ccc(Cl)c(Cl)c1`, the growth inhibition was -7% (inactive).

With `CC(O)C(O)C(O)C(/C=N\Nc1ccccc1)=N/Nc1ccccc1` (configuration not stated), the growth inhibition was 2% (inactive).

As for `C#CCCCc1ccccc1`, the growth inhibition is -52% (inactive).

For the compound `CC(=O)Cc1ccc[cH-]1.[Fe+2].c1cc[cH-]c1`, the growth inhibition is 2% (inactive).

Consider `Cc1cc(I)ccc1N`, for which the growth inhibition was -28% (inactive).

Turning to `CC(C)(CN1CCCCC1)C(=O)CC(SCCS(=O)(=O)O)c1ccc(Br)cc1` (configuration not stated), the growth inhibition is 1% (inactive).

Take `C[Si](C)(C)CNC(=O)OCc1ccccc1`: the growth inhibition is -1% (inactive).

In the case of `CC(C(=O)N1C(=O)N(C(=O)[C@H](C)C(O)c2ccccc2)[C@H](c2ccccc2)[C@H]1c1ccccc1)[C@@H](O)c1ccccc1` (some centres not stated), the growth inhibition is -8% (inactive).
